Among the data in ChEMBL document CHEMBL2218924, “A broad activity screen in support of a chemogenomic map for kinase signalling research and drug discovery” (Biochem J, 2013) are residual activity values, retold here.

The first test deals with T1, Serine/threonine-protein kinase NLK (Homo sapiens) (UniProt Q9UBE8).
T1 sequence (whole entry): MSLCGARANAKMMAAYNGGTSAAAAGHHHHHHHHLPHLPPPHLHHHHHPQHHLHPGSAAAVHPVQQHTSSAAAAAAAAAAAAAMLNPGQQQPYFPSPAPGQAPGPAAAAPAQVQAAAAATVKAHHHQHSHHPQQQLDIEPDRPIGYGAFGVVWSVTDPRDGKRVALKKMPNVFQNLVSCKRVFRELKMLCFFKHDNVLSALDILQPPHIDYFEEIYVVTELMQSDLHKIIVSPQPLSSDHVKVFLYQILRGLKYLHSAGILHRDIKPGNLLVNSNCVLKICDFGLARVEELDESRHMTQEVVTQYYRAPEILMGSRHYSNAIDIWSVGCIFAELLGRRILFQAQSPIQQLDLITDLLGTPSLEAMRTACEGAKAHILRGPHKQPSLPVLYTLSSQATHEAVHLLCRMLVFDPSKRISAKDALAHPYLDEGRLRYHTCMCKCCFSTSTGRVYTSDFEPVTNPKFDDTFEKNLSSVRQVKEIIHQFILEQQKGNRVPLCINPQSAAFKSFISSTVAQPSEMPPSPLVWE
The following applies: at 1 µM.
As to `COc1cc2c(cc1OC)-c1n[nH]c(Nc3cccc(F)c3)c1C2`, the residual activity was 54%.

As to `O=C1Cc2c([nH]c3ccc(Br)cc23)-c2ccccc2N1`, the residual activity was 83%.

Take `Cn1c2ccccc2c2c3c(c4c5ccccc5n(CCC#N)c4c21)CNC3=O`: the residual activity came out at 50%.

As to `O=C1NC(=O)C(c2cn(CCCO)c3ncccc23)=C1c1cnccn1`, the residual activity is 98%.

As for `CC(C)(C)n1nc(Cc2cccc3ccccc23)c2c(N)ncnc21`, the residual activity stood at 44%.

`O=c1cc(N2CCOCC2)oc2c1ccc1ccccc12`: the residual activity turned out to be 108%.

As for `Nc1ncnc2c1c(-c1ccc(Oc3ccccc3)cc1)cn2C1CCCC1`, the residual activity came out at 81%.

For the molecule `COc1cc2nccc(Oc3ccc(NC(=O)Nc4cc(C)on4)c(Cl)c3)c2cc1OC`, the residual activity is 77%.

As to `Cn1sc(=O)n(Cc2ccccc2)c1=O`, the residual activity worked out at 82%.

Turning to `CCCC(=O)Oc1ccc2[nH]c(C(=O)c3cc4ccccc4[nH]3)cc2c1`, the residual activity amounted to 90%.

With `O=C1NC(=O)c2c1c1c3ccccc3[nH]c1n1cncc21`, the residual activity stood at 89%.

As for `Nc1ncnc2[nH]nc(Nc3ccc(F)cc3)c12`, the residual activity was determined as 93%.

As to `Nc1n[nH]c2nc3ccccc3nc12`, the residual activity was found to be 97%.

Regarding `NC(=O)Nc1sc(-c2ccc(F)cc2)cc1C(N)=O`, the residual activity came out at 89%.

With `O=C(NC(NC(=S)Nc1ccc(F)c([N+](=O)[O-])c1)C(Cl)(Cl)Cl)C(c1ccccc1)c1ccccc1` (configuration not stated), the residual activity was found to be 103%.

`O=C1Nc2ccc(Cl)cc2/C1=C/c1cc(Cl)c(O)c(Cl)c1`: the residual activity was 47%.

For the molecule `COc1ccc(Cl)cc1NC(=O)Nc1cc(C)nc2ccccc12`, the residual activity was 99%.

Take `Nc1ncnc2c1cnn2-c1ccccc1`: the residual activity worked out at 88%.

As for `O=C(c1cc2cc(O)ccc2[nH]1)c1cc2cc(O)ccc2[nH]1`, the residual activity worked out at 61%.

For the molecule `COc1cc2nccc(Oc3ccc(NC(=S)NC(=O)c4ccccc4C)cc3)c2cc1OC`, the residual activity is 81%.

Consider `O=c1cc(N2CCNCC2)oc2c(-c3ccccc3)cccc12`, for which the residual activity was 99%.

With `CC(C)c1nn(-c2c(Cl)cccc2Cl)c2nc(Cc3ccc(OCCO)cc3)[nH]c(=O)c12`, the residual activity stood at 88%.

Another test has as its target T1, Serine/threonine-protein kinase NLK (Homo sapiens). The following applies: at 10 µM.
As for `COc1cc2c(cc1OC)-c1n[nH]c(Nc3cccc(F)c3)c1C2`, the residual activity turned out to be 17%.

On to `O=C1Cc2c([nH]c3ccc(Br)cc23)-c2ccccc2N1`, for which the residual activity worked out at 54%.

Consider `Cn1c2ccccc2c2c3c(c4c5ccccc5n(CCC#N)c4c21)CNC3=O`, for which the residual activity worked out at 41%.

For `O=C1NC(=O)C(c2cn(CCCO)c3ncccc23)=C1c1cnccn1`, the residual activity is 93%.

On to `O=C(c1ccccc1)c1ccc(N2CCOCC2)cc1O`, for which the residual activity stood at 63%.

Consider `CC(C)(C)n1nc(Cc2cccc3ccccc23)c2c(N)ncnc21`, for which the residual activity came to 15%.

Turning to `O=c1cc(N2CCOCC2)oc2c1ccc1ccccc12`, the residual activity was 80%.

For `O=C1Nc2ccccc2/C1=C\c1c(Cl)[nH]c2ccccc12`, the residual activity was 73%.

On to `Nc1ncnc2c1c(-c1ccc(Oc3ccccc3)cc1)cn2C1CCCC1`, for which the residual activity was 41%.

Regarding `COc1cc2nccc(Oc3ccc(NC(=O)Nc4cc(C)on4)c(Cl)c3)c2cc1OC`, the residual activity is 42%.

In the case of `Cn1sc(=O)n(Cc2ccccc2)c1=O`, the residual activity came to 92%.

`CCCC(=O)Oc1ccc2[nH]c(C(=O)c3cc4ccccc4[nH]3)cc2c1`: the residual activity is 108%.

Take `O=C1NC(=O)c2c1c1c3ccccc3[nH]c1n1cncc21`: the residual activity turned out to be 72%.

For the molecule `Nc1ncnc2[nH]nc(Nc3ccc(F)cc3)c12`, the residual activity came out at 55%.

With `O=C1NC(=O)C(c2c[nH]c3ccccc23)=C1c1c[nH]c2ccccc12`, the residual activity worked out at 71%.

For the molecule `Nc1n[nH]c2nc3ccccc3nc12`, the residual activity was 91%.

As to `NC(=O)Nc1sc(-c2ccc(F)cc2)cc1C(N)=O`, the residual activity stood at 61%.

As to `O=C(NC(NC(=S)Nc1ccc(F)c([N+](=O)[O-])c1)C(Cl)(Cl)Cl)C(c1ccccc1)c1ccccc1` (configuration not stated), the residual activity was 101%.

Take `O=C1Nc2ccc(Cl)cc2/C1=C/c1cc(Cl)c(O)c(Cl)c1`: the residual activity was found to be 15%.

As for `COc1ccc(Cl)cc1NC(=O)Nc1cc(C)nc2ccccc12`, the residual activity was determined as 82%.

On to `Nc1ncnc2c1cnn2-c1ccccc1`, for which the residual activity turned out to be 80%.

With `O=C(c1cc2cc(O)ccc2[nH]1)c1cc2cc(O)ccc2[nH]1`, the residual activity was determined as 19%.

As to `COc1cc2nccc(Oc3ccc(NC(=S)NC(=O)c4ccccc4C)cc3)c2cc1OC`, the residual activity turned out to be 60%.

With `O=c1cc(N2CCNCC2)oc2c(-c3ccccc3)cccc12`, the residual activity came out at 77%.

As for `CC(C)c1nn(-c2c(Cl)cccc2Cl)c2nc(Cc3ccc(OCCO)cc3)[nH]c(=O)c12`, the residual activity came out at 46%.

The target in another test is Serine/threonine-protein kinase PAK 2 (Homo sapiens) (UniProt Q13177). The note with it: at 1 µM.
Sequence of Serine/threonine-protein kinase PAK 2 (Homo sapiens) (Q13177 whole entry): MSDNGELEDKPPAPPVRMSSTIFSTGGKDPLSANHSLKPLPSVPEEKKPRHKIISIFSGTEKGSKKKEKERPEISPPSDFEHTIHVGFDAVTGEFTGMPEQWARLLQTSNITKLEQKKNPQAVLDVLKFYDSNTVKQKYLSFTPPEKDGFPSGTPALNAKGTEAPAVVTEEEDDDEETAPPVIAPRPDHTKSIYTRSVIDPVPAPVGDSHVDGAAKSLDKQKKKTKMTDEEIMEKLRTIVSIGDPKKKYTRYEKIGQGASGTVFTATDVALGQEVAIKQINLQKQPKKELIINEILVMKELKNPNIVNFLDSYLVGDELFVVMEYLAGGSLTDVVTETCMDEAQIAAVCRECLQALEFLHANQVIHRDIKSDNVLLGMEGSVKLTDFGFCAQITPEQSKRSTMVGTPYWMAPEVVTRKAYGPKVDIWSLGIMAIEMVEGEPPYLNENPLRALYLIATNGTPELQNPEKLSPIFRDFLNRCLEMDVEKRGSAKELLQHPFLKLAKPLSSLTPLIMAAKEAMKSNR
For the molecule `COc1cc2ncnc(Nc3cccc(Cl)c3)c2cc1OC`, the residual activity worked out at 126%.

As to `N#Cc1c(NC(=O)c2cccc3ccccc23)sc2c1CCCC2`, the residual activity was determined as 93%.

Consider `O=C1Cc2c([nH]c3ccc(Br)cc23)-c2ccccc2N1`, for which the residual activity amounted to 91%.

Consider `Cn1c2ccccc2c2c3c(c4c5ccccc5n(CCC#N)c4c21)CNC3=O`, for which the residual activity was determined as 101%.

As for `O=C1NC(=O)C(c2cn(CCCO)c3ncccc23)=C1c1cnccn1`, the residual activity stood at 89%.

With `CC(C)(C)n1nc(Cc2cccc3ccccc23)c2c(N)ncnc21`, the residual activity was 98%.

As to `O=C1Cc2c([nH]c3ccc([N+](=O)[O-])cc23)-c2ccccc2N1`, the residual activity was found to be 43%.

Take `O=c1cc(N2CCOCC2)oc2c1ccc1ccccc12`: the residual activity turned out to be 97%.

With `Nc1ncnc2c1c(-c1ccc(Oc3ccccc3)cc1)cn2C1CCCC1`, the residual activity came out at 98%.

For the molecule `Cn1sc(=O)n(Cc2ccccc2)c1=O`, the residual activity is 97%.

For `CCCC(=O)Oc1ccc2[nH]c(C(=O)c3cc4ccccc4[nH]3)cc2c1`, the residual activity was found to be 102%.

`O=C1NC(=O)c2c1c1c3ccccc3[nH]c1n1cncc21`: the residual activity was determined as 98%.

Turning to `Nc1ncnc2[nH]nc(Nc3ccc(F)cc3)c12`, the residual activity came to 106%.

For `NC(=O)Nc1sc(-c2ccc(F)cc2)cc1C(N)=O`, the residual activity was determined as 93%.

Take `O=C1Nc2ccc(Cl)cc2/C1=C/c1cc(Cl)c(O)c(Cl)c1`: the residual activity came to 97%.

With `O=C(c1cc2cc(O)ccc2[nH]1)c1cc2cc(O)ccc2[nH]1`, the residual activity was determined as 100%.

With `COc1cc2nccc(Oc3ccc(NC(=S)NC(=O)c4ccccc4C)cc3)c2cc1OC`, the residual activity is 98%.

`O=c1cc(N2CCNCC2)oc2c(-c3ccccc3)cccc12`: the residual activity is 98%.

Turning to `CC(C)c1nn(-c2c(Cl)cccc2Cl)c2nc(Cc3ccc(OCCO)cc3)[nH]c(=O)c12`, the residual activity came to 88%.

For the molecule `O=C(O)/C=C/c1cc(Br)c(Br)c(Br)c1Br`, the residual activity turned out to be 97%.
